The values that follow come from PubChem BioAssay (NCI).

Common to all, as to experiment: NCI-60 one-dose screen, 48 h (100 = growth as untreated, 0 = no growth, -100 = all killed)
Holding throughout (details): 10 µM unless noted

For test [1], the system named is DU-145 prostate.
Test [2] concerns K-562 leukemia.
Test [3] relates to MALME-3M melanoma.
For test [4], the system named is MDA-MB-231 breast.
Test [5] deals with RXF 393 renal.
Test [6] concerns SF-268 CNS.
Test [7] relates to SF-295 CNS.
Test [8] deals with SF-539 CNS.
The subject of test [9] is UACC-257 melanoma.
Test [10] deals with M14 melanoma.
The subject of test [11] is HCT-15 colon.
Test [12] deals with HT29 colon.
Test [13] concerns SNB-75 CNS.
Test [14] concerns SNB-19 CNS.
Test [15] concerns U251 CNS.
The subject of test [16] is PC-3 prostate.
The test system of test [17] is UACC-62 melanoma.
In test [18] the test system is LOX IMVI melanoma.
The subject of test [19] is SK-MEL-28 melanoma.

This is part of a sample that, as a whole, favours compounds with a hit. Of some 83,000 tested, about 20% had one in any assay.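 The test compound was applied at a single concentration to cells in 96-well plates for 48 hours, and percent growth was recorded.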 Unmarked numbers belong to inactive results. Active and inactive are the calls of the source. Rule for the calls: active = growth percent below 10; inactive = the rest.

As for `COc1cc(C(=O)Oc2ccccc2OC(=O)c2cc(OC)c(OC)c(OC)c2)cc(OC)c1OC`, the growth in test [1] was 109%; in [2], 100%; in test [3], 130%; in test [4] it was 85.5%; in test [5] it was 89.5%; in test [6], 84%. For the same compound, the growth is 115% in test [7]; 88.5% in [8]; 86.7% in [9]; 116% in [10]; 99.4% in test [11]; 110% in [12]. In addition, the growth in [13] is 95.3%; in test [14] it was 97%; in test [15], 104%; in test [16], 88.8%; in test [17], 103%; in [18], 94.9%. In [19], the growth is 120%.
For the compound `O=C(CCl)Oc1ccc(-c2ccccc2)c(Br)c1`, the growth in [1] was 104%; in [2], 103%; in test [3], 107%; in test [4], 109%; in test [5], 106%; in [6], 104%. The growth in [7] was 107%; in test [8] it was 99.4%; in test [9] it was 106%; in test [10] it was 103%; in test [11] it was 110%; in test [12], 109%. Further, the growth was 95.6% in test [13]; 107% in test [14]; 102% in test [15]; 97.2% in test [16]; 99.6% in [17]; 97% in test [18]. The growth in test [19] was 107%.
For `CC(=O)NCC1c2c(n(C)c3c(Cl)c(Cl)ccc23)C(=O)NC1(C)C` (stereo not drawn), the growth in [1] is 108%; in test [2], 79.5%; in test [3], 108%; in test [4], 112%; in test [5] it was 90.5%; in test [6] it was 108%. Also, the growth was 89.5% in test [7]; 94.5% in test [8]; 103% in [9]; 94.2% in [10]; 102% in [11]; 108% in [12]. Also, the growth in [13] was 87.7%; in [14], 102%; in [15], 94.7%; in test [16] it was 91%; in test [17], 94.4%; in test [18] it was 95%. In [19], the growth is 111%.
Turning to `O=Nc1c(O)c(Cl)cc2ccccc12`, the growth in test [1] is 101%; in test [2], 54.3%; in [3] it was 90.8%; in test [4], 74.3%; in [5], 67.4%; in test [6], 82.5%. Besides, the growth in test [7] was 111%; in test [8], 89.2%; in test [9], 75.8%; in test [10] it was 85.7%; in test [11], 87.9%; in test [12], 83.1%. Further, the growth in test [13] was 62%; in test [14], 88.9%; in [15], 65.6%; in [16] it was 66.7%; in test [17] it was 77.5%; in test [18] it was 72.4%. Further, in test [19], the growth is 92.1%.
In the case of `CCc1nnc(CNc2ccc(Cl)cc2)o1`, the growth in test [1] was 108%; in test [2] it was 86.3%; in test [3], 95.6%; in test [4], 94.4%; in [5], 113%; in test [6], 96.4%. The growth in test [7] was 102%; in [8], 97%; in [9], 103%; in [10], 95.1%; in test [11], 100%; in test [12], 95.1%. Moreover, the growth is 82.7% in test [13]; 106% in test [14]; 98.2% in test [15]; 95.1% in test [16]; 93.7% in test [17]; 91.2% in test [18]. In addition, in [19], the growth was 100%.
With `CCOC(=O)c1c(C)oc2ncnc(N3CCN(C(=O)COc4ccc(SC)cc4)CC3)c12`, the growth in [1] was 99.6%; in [2], 82.4%; in [3], 105%; in test [4], 88.6%; in test [5] it was 99.7%; in test [6], 92.7%. The growth in test [7] was 88.2%; in [8], 93.5%; in [9], 95%; in [10], 97.9%; in [11], 95.8%; in test [12], 95.3%. Also, the growth is 83% in [13]; 97.9% in [14]; 87.5% in test [15]; 82.2% in test [16]; 86.8% in [17]; 90.5% in [18]. Further, the growth in [19] was 110%.
With `C=CC(COC(c1ccccc1)(c1ccccc1)c1ccccc1)N(CC)CC` (stereo not drawn), the growth in test [1] was 69.9%; in test [2] it was 14.4%; in [3], 61.9%; in test [4], 37%; in test [5], -5.47% (active); in test [6] it was 81.9%. For the same compound, the growth is 64.1% in [7]; 62.6% in [8]; 6.09% (active) in test [9]; 9.54% (active) in test [10]; 16.7% in [11]; 14.6% in [12]. Also, the growth is 73% in test [13]; 82.1% in test [14]; 52.5% in test [15]; 47.9% in [16]; 44.8% in [17]; 49.5% in [18]. In test [19], the growth was 59.4%.
